Screening results from PubChem.
Shown are actives, neighbours in structure and some others; about 3.6% of the full set was active somewhere.
AmpC inh no detg: blocks E. coli AmpC beta-lactamase in detergent-free assay. hit rate 0.52% among 330,000. Potency, µM (series often up to 57.1 µM), usual class: inhibitors. P00811. AmpC nitrocefin hydrolysis, absorbance 480 nm, 0.0001% Triton; further: nearly all actives have a fitted effect of over 20% in size
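AmpC (5.3 nM in the dispensed reagent) in 20 mM phosphate pH 7.0 with 0.01% (detergent screen) or 0.0001% Triton X-100 was preincubated with compounds for 15 min at room temperature. Nitrocefin was then added from an 800 uM solution, and hydrolysis was followed at 480 nm.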
AmpC detergent: inhibitors of E. coli AmpC beta-lactamase with detergent | P00811 | AmpC hydrolysis of nitrocefin, absorbance 480 nm, 0.01% Triton | Potency, µM (highest dose often 114 µM), usual class: inhibitors | hit rate 0.041% among 370,000 | AID 485294; further: nearly all actives have a fitted effect of over 25% in size
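AmpC (5.3 nM in the dispensed reagent) in 20 mM phosphate pH 7.0 with 0.01% (detergent screen) or 0.0001% Triton X-100 was preincubated with compounds for 15 min at room temperature. Nitrocefin was then added from an 800 uM solution, and hydrolysis was followed at 480 nm.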
Sm TGR block: inhibitors of Schistosoma mansoni thioredoxin glutathione reductase | Q962Y6 | AID 485364 | Potency, µM (doses to about 114 µM), hits mostly inhibitors | hit rate 3% among 360,000 | purified TGR, DTNB reduction, TNB absorbance 405 nm; further: nearly all actives have a fitted effect of over 60% in size
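First, TGR (20 nM dispensed) and NADPH were mixed with compound. Second, a 15 min room-temperature incubation followed. Third, further NADPH and then DTNB were added to start the reaction. Finally, TNB absorbance was monitored kinetically.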
Giardia FBPA inh-1: Giardia lamblia aldolase inhibition. A8B2U2. purified Giardia FBPA. Potency, µM (series often up to 59.6 µM), actives largely listed as inhibitors. hit rate 0.71% among 290,000. AID 2451; further: nearly all actives have a fitted effect of over 55% in size
Target sequence (A8B2U2 whole entry, looked up): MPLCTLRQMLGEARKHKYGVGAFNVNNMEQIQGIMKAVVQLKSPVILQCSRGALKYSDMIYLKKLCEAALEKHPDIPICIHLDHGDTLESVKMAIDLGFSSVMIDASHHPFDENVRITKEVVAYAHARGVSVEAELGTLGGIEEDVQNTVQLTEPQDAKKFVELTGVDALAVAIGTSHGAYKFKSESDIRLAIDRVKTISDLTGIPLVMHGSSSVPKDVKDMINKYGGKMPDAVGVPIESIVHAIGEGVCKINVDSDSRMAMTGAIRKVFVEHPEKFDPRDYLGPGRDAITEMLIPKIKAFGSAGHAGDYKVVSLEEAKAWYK
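Giardia FBPA (40 nM reagent) was preincubated 10 min at RT with compound (up to 57.5 uM final), then substrate plus GAPDH/TPI/NAD/arsenate coupling system with diaphorase/resazurin was added; resorufin fluorescence (525/598 nm) was read after 20 min.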
Giardia growth: blocks growth of Giardia lamblia trophozoites | hit rate 5% among 1,500 | Giardia lamblia trophozoite growth inhibition | AID 2785 | Potency, µM (highest dose often 57.5 µM), actives largely listed as inhibitors | shares compounds with Giardia FBPA inh-1;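 further: trophozoites exposed to compound for 48 h at 37 °C; nearly all actives have a fitted effect of over 70% in size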
Mammalian tox: mammalian cytotoxicity of Giardia aldolase inhibitor hits. shares compounds with Giardia FBPA inh-1. mammalian cell viability counter-screen, qHTS. Potency, µM (titrated, usually from 57.5 µM), actives largely listed as inhibitors. hit rate 4% among 1,500;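 further: Chinese hamster ovary cells used as mammalian cytotoxicity surrogate; viability measured as cellular ATP by luminescence; compound exposure lasted 48 h before reading; nearly all actives have a fitted effect of over 60% in size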
Giardia FBPA inh-2: confirmation of Giardia fructose-bisphosphate aldolase inhibitors | Potency, µM (titrated, usually from 57.5 µM), actives largely listed as inhibitors | hit rate 5% among 1,500 | shares compounds with Giardia FBPA inh-1 | purified Giardia aldolase enzyme activity, qHTS; further: nearly all actives have a fitted effect of over 45% in size
Rabbit aldolase: selectivity test for Giardia aldolase inhibitors: rabbit aldolase; shares compounds with Giardia FBPA inh-1; Rabbit muscle FBPA enzyme inhibition, selectivity counter-screen; Potency, µM (top dose mostly 57.5 µM), most hits filed as inhibitors; hit rate 4% among 1,500; AID 2794; further: nearly all actives have a fitted effect of over 60% in size
Target sequence (P00883 whole entry, looked up): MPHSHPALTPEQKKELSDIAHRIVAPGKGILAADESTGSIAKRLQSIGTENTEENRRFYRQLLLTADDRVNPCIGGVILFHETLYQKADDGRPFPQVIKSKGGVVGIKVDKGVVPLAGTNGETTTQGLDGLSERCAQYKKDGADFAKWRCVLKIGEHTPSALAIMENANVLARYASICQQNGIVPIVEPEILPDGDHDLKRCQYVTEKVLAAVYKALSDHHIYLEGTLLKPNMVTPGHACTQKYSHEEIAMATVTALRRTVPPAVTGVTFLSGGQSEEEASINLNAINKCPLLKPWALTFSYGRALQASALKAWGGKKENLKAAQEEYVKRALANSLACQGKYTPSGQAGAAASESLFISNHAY
GAPDH coupling: GAPDH inhibition flagged for Giardia aldolase hits; shares compounds with Giardia FBPA inh-1; GAPDH coupling enzyme counterscreen, biochemical, qHTS; Potency, µM (titrated, usually from 57.5 µM), hits mostly inhibitors; hit rate 6% among 1,500; AID 2795; further: nearly all actives have a fitted effect of over 55% in size
Hits are given with their value; – = inactive; ? = inconclusive; · = no result given; [ ] = dose if it differs, or a comment. The call rests on the fitted dose curve; in most records, active means well fitted curve in the direction sought with a large enough effect; inconclusive means small, poorly fitted or top-dose-only effect, or another doubt; inactive means no such curve, though single readings can be large; an effect the other way counts as inactive or inconclusive.

SMILES | AmpC inh no detg | AmpC detergent | Sm TGR block | Giardia FBPA inh-1 | Giardia growth | Mammalian tox | Giardia FBPA inh-2 | Rabbit aldolase | GAPDH coupling
COc1cc(OC)c(NC(=O)Cn2cnc3nc4c(cc3c2=O)CCCC4)cc1Cl | · | – | – | · | · | · | · | · | ·
Cc1cc(C)n(CC(=O)NC2C(=O)N3C(C(=O)O)=C(CSc4nnc(C)s4)CSC23)n1 (stereo unspecified) | – | – | 25µM | 13µM | – | – | – | – | –
CC(NC(=O)c1ccc(CS(=O)(=O)c2cccc(C(F)(F)F)c2)o1)c1ccc2c(c1)OCCO2 (stereo unspecified) | – | ? | – | – | · | · | · | · | ·
CC1CCCN(S(=O)(=O)c2ccc(C(=O)Nc3nnc(-c4ccccn4)o3)cc2)C1 (stereo unspecified) | ? | – | – | 18µM | – | – | – | – | –
Cc1ccc(CS(=O)(=O)c2ncc(Cl)c(C(=O)Nc3nc4ccc(C)cc4s3)n2)cc1 | · | – | ? | · | · | · | · | · | ·
Cc1ccc(C(=O)NCC(=O)OCC(=O)c2c(N)n(C)c(=O)n(C)c2=O)cc1C | – | · | · | · | · | · | · | · | ·
Cc1ccc(C)c(NC(=O)CN(C)C(=O)CN2C(=O)C3CCCCC3C2=O)c1 (stereo unspecified) | – | – | – | · | · | · | · | · | ·
Cc1snc2sc(C(=O)c3ccc(F)cc3)c(N)c12 | – | – | – | 6.3µM | – | – | 40µM | ? | ?
COc1ccc(-c2n[nH]c(=S)n2-c2ccc(C)cc2)cc1OC | – | – | – | – | · | · | · | · | ·
Cc1nnc(N/N=C/c2cccc(OCc3ccc(Cl)c(Cl)c3)c2)n1N | – | – | – | 17.7µM | ? | – | ? | – | ?
O=C(NC(=S)Nc1ccc(CN2CCOCC2)cc1)c1cccc(F)c1 | – | – | ? | 11µM | – | – | – | – | –
Nc1ccc(N2CCCCC2)c(S(=O)(=O)Nc2ccccc2Cl)c1 | – | – | – | 16µM | – | – | – | – | –
O=C(NN1C(=O)/C(=C/c2ccc(O)c([N+](=O)[O-])c2)SC1=S)c1ccccc1Cl | – | – | – | – | · | · | · | · | ·
O=C(Nc1nnc(-c2ccco2)o1)c1ccc(S(=O)(=O)N2CCCC2)cc1 | – | – | – | 5µM | –[10.4 µM] | – | – | – | –
NC(c1ccccc1)c1cccnc1 (stereo unspecified) | – | – | – | 10µM | – | – | – | – | –
O=C(c1ccccc1)N1CCc2cc(CNS(=O)(=O)c3ccc(Cl)s3)ccc21 | · | – | – | · | · | · | · | · | ·
CC(=O)Nc1ccc(NS(=O)(=O)c2ccccc2)c2ccccc12 | – | – | – | – | · | · | · | · | ·
Cc1ccccc1NC(=O)CN1CCN(C)CC1 | – | – | – | 25µM | – | – | – | – | –
CCc1nnc(N/N=C\c2ccc(OC(C)=O)c(OC)c2)n1N | – | – | – | 15.8µM | – | – | 3.66µM | 5.17µM | 5.8µM
CCN1CCN(CCCN(Cc2ccco2)C(=S)Nc2cc(Cl)ccc2C)CC1 | – | – | – | 15.8µM | ? | – | – | – | –
COC(=O)Cc1cc(=O)[nH]c(/N=C(\N)Nc2ccc(C(C)C)cc2)n1 | – | – | – | – | · | · | · | · | ·
O=C(NC(=S)N1CCN(c2ccc(O)cc2)CC1)c1cccs1 | – | – | – | 13µM | – | – | – | – | –
CC(C)CC(=O)N1CCN(Cc2ccc(Cl)cc2)CC1 | – | ? | – | 28µM | – | – | – | – | –
CN1/C(=C\C(=O)CSc2cccc[n+]2[O-])C(C)(C)c2ccccc21 | – | – | – | 11µM | – | – | – | – | –
COC1=C/C(=C/c2c(N)n3c(nc2=O)sc2cc(S(C)(=O)=O)ccc23)C=CC1=O | – | – | – | – | · | · | · | · | ·
SMILES | AmpC inh no detg | AmpC detergent | Sm TGR block | Giardia FBPA inh-1 | Giardia growth | Mammalian tox | Giardia FBPA inh-2 | Rabbit aldolase | GAPDH coupling
CC(C)c1cccc(OCCCCN(C)C)c1 | – | – | – | 15.8µM | ? | – | – | – | –
COc1ccccc1CN1CC(C(=O)NCc2cc(C(C)C)no2)CCC1=O (stereo unspecified) | – | – | – | · | · | · | · | · | ·
O=C(CSc1nc2nccnc2c(=O)n1CCc1c[nH]c2ccccc12)Nc1ccc(F)cc1 | · | – | – | · | · | · | · | · | ·
S=C(c1ccc(Br)cc1)N1CCN(Cc2ccccc2)CC1 | – | – | – | 14µM | ? | – | ? | ? | ?
O=C(CN1CCN(CC(=O)Nc2ccccc2Cl)CC1)NCC1(N2CCOCC2)CCCCC1 | – | – | – | · | · | · | · | · | ·
O=C(CSc1ncnc2c1cnn2-c1ccccc1)NCC1CCCO1 (stereo unspecified) | – | ? | – | · | · | · | · | · | ·
O=C(CCCc1ccccc1)NC12CC3CC(CC(C3)C1)C2 | – | – | – | – | · | · | · | · | ·
O=C(NC(=S)N1CCN(C/C=C/c2ccccc2)CC1)c1cccnc1 | – | – | – | 11µM | – | – | – | – | –
CCN(CC)c1ccc(NC(=O)c2c(C)noc2C)cc1 | – | – | – | · | · | · | · | · | ·
NC1=NN=C(N2N=C(c3ccc(Br)cc3)CC2(O)C(F)(F)F)n2ncnc2C1 (stereo unspecified) | – | – | – | ? | – | – | – | – | –
CCOc1cccc(N2C(=O)/C(=C/c3ccco3)C(=O)NC2=S)c1 | – | ? | ? | – | · | · | · | · | ·
COC1=C[C@@H](C)C2CC3OC(=O)C[C@H]4C(C)=C(OC)C(=O)C([C@@]2(C)C1=O)[C@@]34C (stereo partly specified) | · | · | · | – | · | · | · | · | ·
CC(C)(C)CC(C)(C)NCC(=O)Nc1c2c(nc3ccccc13)CCC2 | – | – | – | 4.46µM | – | – | – | – | –
COc1cc(NC(=O)CSc2nc(C)c(C)c(C)n2)cc(OC)c1 | –[11.4 µM] | ? | – | – | · | · | · | · | ·
Cc1nc2c3c(sc2c(=O)[nH]1)NC(=O)CC3c1ccccc1Cl (stereo unspecified) | – | – | – | – | · | · | · | · | ·
CC(=O)Nc1nc(-c2ccc(Cl)cc2)nc(C)c1C(C)=O | – | ? | – | 7.1µM | –[10.4 µM] | – | – | – | –
CCNC(=S)NS(=O)(=O)c1ccc(F)cc1 | – | – | – | ? | – | – | – | – | –
CCCc1cc(=O)n2[nH]c(NC(=O)c3ccco3)nc2n1 | – | – | – | 16µM | ? | – | – | – | –
Cc1ccc(NC(=O)CN(C)CC(=O)Nc2cccc(F)c2)cc1S(=O)(=O)N1CCCCCC1 | – | – | – | 16µM | – | – | – | – | –
Cc1ccc(S(=O)(=O)Cn2nnnc2CN2CCN(C(=O)c3ccco3)CC2)cc1 | – | – | – | – | · | · | · | · | ·
C/C(=N/O)c1ccc2c(c1)OCCOCCOc1cc(/C(C)=N/O)ccc1OCCOCCO2 | – | ? | – | – | · | · | · | · | ·
Cn1c(=O)[nH]c(=O)c2c1nc(SCC(=O)O)n2Cc1ccccc1 | – | – | – | 14µM | – | – | – | – | –
Cc1nnc(SCC2=C(C(=O)O)N3C(=O)C(NC(=O)c4cccc(F)c4F)C3SC2)s1 (stereo unspecified) | – | – | 10µM | 14µM | –[10.4 µM] | – | – | – | –
CCOC(=O)c1c(C)[nH]c(N=Nc2ccc(OC)cc2)c1C | – | – | – | – | · | · | · | · | ·
